From PubChem BioAssay (EPA / NIEHS)
Results filed as inconclusive are left out. Calls of active or inactive are those of the source. How the source made its calls, unless noted: active means hit-call score of the fitted dose curve at least 0.9, where 1 is the maximum; inactive means score below 0.9.

How the values were obtained:
[1] = read-out: Phosphatase and tensin (PTEN), PTEN (gene 5728); test: LTEA_HepaRG_PTEN: Life Technologies and Expression Analysis (LTEA) Assay for Phosphatase and tensin (PTEN) using HepaRG (AID 2283523); conditions: mRNA level, 48 h; actives raise or lower the signal
Method in brief: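 Read-out: TaqMan qRT-PCR of PTEN transcript, normalized to three housekeeping genes, fitted in both directions against 0.5% DMSO. Differentiated human HepaRG cultures received chemicals for 48 h, eight-point half-log series topping at 100 uM.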

[2] = read-out: solute carrier (SLC22A1), SLC22A1 (gene 6580); test: LTEA_HepaRG_SLC22A1: Life Technologies and Expression Analysis (LTEA) Assay for solute carrier (SLC22A1) using HepaRG (AID 2283524); conditions: mRNA level, 48 h; actives raise or lower the signal
Method in brief: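 Transcript level of SLC22A1 quantified by qRT-PCR (normalized to three housekeeping genes) after 48 h chemical exposure of HepaRG cells, eight concentrations up to 100 µM, half-log steps, 0.5% DMSO vehicle. Gain or loss relative to DMSO fitted bidirectionally.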

[3] = read-out: Pyruvate Dehydrogenase Kinase 4 (PDK4), PDK4 (gene 5166); test: LTEA_HepaRG_PDK4: Life Technologies and Expression Analysis (LTEA) Assay for Pyruvate Dehydrogenase Kinase 4 (PDK4) using HepaRG (AID 2283525); conditions: mRNA level, 48 h; actives raise or lower the signal
Method in brief: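 Readout is qRT-PCR of PDK4 transcript, normalized to three housekeeping genes, with bidirectional fitting against 0.5% DMSO vehicle. Differentiated HepaRG cells were treated 48 h in serum-free induction medium, duplicate wells, eight-point half-log series topping at 100 uM.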

[4] = read-out: NAD(P)H dehydrogenase [quinone] 1 (NQO1), NQO1 (gene 1728); test: LTEA_HepaRG_NQO1: Life Technologies and Expression Analysis (LTEA) Assay for NAD(P)H dehydrogenase [quinone] 1 (NQO1) using HepaRG (AID 2283526); conditions: mRNA level, 48 h; actives raise or lower the signal
Method in brief: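 qRT-PCR read-out (Fluidigm TaqMan), normalized to three housekeeping genes, after 48 h chemical exposure of HepaRG cells. Concentrations: eight points, top 100 uM, half-log steps, 0.5% DMSO vehicle. Gain or loss of signal fitted relative to DMSO.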

[5] = read-out: Nuclear factor erythroid 2-related factor 2 (Homo sapiens) (UniProt Q16236); test: LTEA_HepaRG_NFE2L2: Life Technologies and Expression Analysis (LTEA) Assay for Nuclear factor erythroid 2-related factor 2 (NFE2L2) Transcription Factor using HepaRG (AID 2283527); conditions: mRNA level, 48 h; actives raise or lower the signal;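 further: TaqMan qRT-PCR transcript level normalised to ACTB GAPDH and POLR2A housekeeping genes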
Method in brief: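 NFE2L2 transcript level was read by qRT-PCR (housekeeping ACTB/GAPDH/POLR2A normalisation) after 48 h chemical treatment of HepaRG in serum-free induction medium. Duplicate 8-point half-log curves, top 100 uM, 0.5% DMSO vehicle; up- or down-regulation fitted against vehicle.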

[6] = read-out: succinate dehydrogenase complex iron sulfur subunit B (SDHB), SDHB (gene 6390); test: LTEA_HepaRG_SDHB: Life Technologies and Expression Analysis (LTEA) Assay for succinate dehydrogenase complex iron sulfur subunit B (SDHB) using HepaRG (AID 2283528); conditions: mRNA level, 48 h; actives raise or lower the signal
Method in brief: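 Readout is SDHB transcript level by qRT-PCR, normalised to three housekeeping genes and fitted bidirectionally against 0.5% DMSO vehicle. Human HepaRG cells were treated for 48 h at up to 100 uM.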

[7] = read-out: Signal transducer and activator of transcription 3 (Homo sapiens) (UniProt P40763); test: LTEA_HepaRG_STAT3: Life Technologies and Expression Analysis (LTEA) Assay for Signal transducer and activator of transcription (STAT3) using HepaRG (AID 2283529); conditions: mRNA level, 48 h; actives raise or lower the signal
Method in brief: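 STAT3 transcript quantified by qRT-PCR against three housekeeping genes (ACTB, GAPDH, POLR2A), fitted both directions relative to DMSO. HepaRG cultures exposed 48 h to eight half-log concentrations, top 100 uM, 0.5% DMSO, serum-free induction medium.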

[8] = read-out: solute carrier (SLCO1B1), SLCO1B1 (gene 10599); test: LTEA_HepaRG_SLCO1B1: Life Technologies and Expression Analysis (LTEA) Assay for solute carrier (SLCO1B1) using HepaRG (AID 2283530); conditions: mRNA level, 48 h; actives raise or lower the signal
Method in brief: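 Human HepaRG cultures treated for 48 h with an eight-concentration half-log series topping at 100 uM; SLCO1B1 measured by qRT-PCR and fitted bidirectionally relative to DMSO.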

[9] = read-out: sulfotransferase 2A1 (SULT2A1), SULT2A1 (gene 6822); test: LTEA_HepaRG_SULT2A1: Life Technologies and Expression Analysis (LTEA) Assay for sulfotransferase 2A1 (SULT2A1) using HepaRG (AID 2283531); conditions: mRNA level, 48 h; actives raise or lower the signal
Method in brief: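 Gene-expression endpoint in a human liver cell line: SULT2A1 mRNA change after 48 h chemical treatment, curves fitted in both directions relative to 0.5% DMSO vehicle. Concentrations spanned eight half-log steps from 100 uM.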

[10] = read-out: Transforming Growth Factor (TGFA), TGFA (gene 7039); test: LTEA_HepaRG_TGFA: Life Technologies and Expression Analysis (LTEA) Assay for Transforming Growth Factor (TGFA) using HepaRG (AID 2283532); conditions: mRNA level, 48 h; actives raise or lower the signal
Method in brief: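 TGFA transcript quantified by qRT-PCR (Fluidigm arrays) against three housekeeping genes, after 48 hours chemical treatment of HepaRG cells. Top concentration 100 uM with half-log dilutions, 8 points, duplicates, 0.5% DMSO.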

[11] = read-out: Transforming Growth Factor (TGFB1), TGFB1 (gene 7040); test: LTEA_HepaRG_TGFB1: Life Technologies and Expression Analysis (LTEA) Assay for Transforming Growth Factor (TGFB1) Transporter using HepaRG (AID 2283533); conditions: mRNA level, 48 h; actives raise or lower the signal
Method in brief: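 Eight-point concentration-response (max 100 uM, half-log) in HepaRG under serum-free induction conditions, 48 h. TGFB1 mRNA by qRT-PCR, housekeeping-normalized.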

TIMP1, TIMP1 (gene 7076) = test: LTEA_HepaRG_TIMP1: Life Technologies and Expression Analysis (LTEA) Assay for TIMP1 using HepaRG (AID 2283534); conditions: mRNA level, 48 h; actives raise or lower the signal;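 further: TaqMan qRT-PCR signal normalized to ACTB GAPDH and POLR2A housekeeping genes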
Method in brief: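 TIMP1 induction or repression in HepaRG cells after 48 h chemical exposure (eight concentrations, highest 100 uM), assessed by normalized qRT-PCR with bidirectional fitting to DMSO controls.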

[12] = read-out: Tumor necrosis factor receptor 1 (TNFRSF1A), TNFRSF1A (gene 7132); test: LTEA_HepaRG_TNFRSF1A: Life Technologies and Expression Analysis (LTEA) Assay for Tumor necrosis factor receptor 1 (TNFRSF1A) using HepaRG (AID 2283535); conditions: mRNA level, 48 h; actives raise or lower the signal
Method in brief: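 Assay uses 48 h chemical treatment of differentiated HepaRG monolayers, tested in duplicate at eight concentrations from 100 uM downward in 0.5% DMSO. mRNA is normalized to ACTB, GAPDH and POLR2A, with induction or suppression fitted relative to vehicle.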

[13] = read-out: Cellular tumor antigen p53 (Homo sapiens) (UniProt P04637); test: LTEA_HepaRG_TP53: Life Technologies and Expression Analysis (LTEA) Assay for Tumor Protein P53 (TP53) using HepaRG (AID 2283537); conditions: mRNA level, 48 h; actives raise or lower the signal
Method in brief: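 Read-out is TP53 transcript level by microfluidic qRT-PCR, normalised to three housekeeping genes and fitted bidirectionally against DMSO. Human HepaRG cells received compounds for 48 h, highest concentration 100 uM.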

[14] = read-out: UDP glucuronosyltransferase (UGT1A1), UGT1A1 (gene 54658); test: LTEA_HepaRG_UGT1A1: Life Technologies and Expression Analysis (LTEA) Assay for UDP glucuronosyltransferase (UGT1A1) using HepaRG (AID 2283538); conditions: mRNA level, 48 h; actives raise or lower the signal
Method in brief: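 HepaRG, 48 h chemical exposure (top 100 uM, half-log 8-pt, 0.5% DMSO vehicle), duplicate wells; qRT-PCR (TaqMan, Fluidigm array) for UGT1A1 mRNA, housekeeping-normalized; bidirectional curve fit vs DMSO baseline.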

[15] = read-out: UDP glucuronosyltransferase (UGT1A6), UGT1A6 (gene 54578); test: LTEA_HepaRG_UGT1A6: Life Technologies and Expression Analysis (LTEA) Assay for UDP glucuronosyltransferase (UGT1A6) using HepaRG (AID 2283539); conditions: mRNA level, 48 h; actives raise or lower the signal
Method in brief: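 Measures mRNA change in HepaRG hepatic cells exposed 48 h to chemicals (eight-point, maximum 100 uM, 0.5% DMSO vehicle) in serum-free induction medium. Expression normalized to endogenous controls; DMSO served as negative control and baseline.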

[16] = LTEA_HepaRG_LDH_cytotoxicity: Cytotoxicity Assessment in the Life Technologies and Expression Analysis (LTEA) Assay (AID 2283563; active means hit-call score of the fitted dose curve at least 0.9, where 1 is the maximum)
Method in brief: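 Spent-medium LDH after 48 h chemical exposure of HepaRG cells in serum-free induction medium; eight concentrations, half-log dilutions from 100 uM, duplicate wells, fitted upward relative to 0.5% DMSO.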

[17] = ATG_XTT_Cytotoxicity: Cytotoxicity Assessment in the Attagene TRANS-FACTORIAL HepG2 Assay (AID 2283584; active means hit-call score of the fitted dose curve at least 0.9, where 1 is the maximum)
Method in brief: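 24 h chemical exposure of reporter-transfected HepG2; XTT signal loss vs DMSO indicates cytotoxicity.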

[18] = read-out: Thyroid Hormone Responsive (THRSP), THRSP (gene 7069); test: LTEA_HepaRG_THRSP: Life Technologies and Expression Analysis (LTEA) Assay for Thyroid Hormone Responsive (THRSP) using HepaRG (AID 2283536); conditions: mRNA level, 48 h; actives raise or lower the signal
Method in brief: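 THRSP transcript quantified by Fluidigm qRT-PCR against three housekeeping genes after 48 h chemical exposure of HepaRG cells in serum-free induction medium; eight-point half-log series, top 100 uM, 0.5% DMSO vehicle, duplicate wells.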

[19] = read-out: X-box binding protein 1 (XBP1), XBP1 (gene 7494); test: LTEA_HepaRG_XBP1: Life Technologies and Expression Analysis (LTEA) Assay for X-box binding protein 1 (XBP1) using HepaRG (AID 2283540); conditions: mRNA level, 48 h; actives raise or lower the signal
Method in brief: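 Eight concentrations (half-log, highest 100 uM, 0.5% DMSO) tested in duplicate on HepaRG cells over 48 h in serum-free induction medium; qRT-PCR of XBP1 normalised to ACTB, GAPDH, POLR2A.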

Measured: outcome

Cellular tumor antigen p53 (Homo sapiens), sequence (P04637 whole entry, looked up): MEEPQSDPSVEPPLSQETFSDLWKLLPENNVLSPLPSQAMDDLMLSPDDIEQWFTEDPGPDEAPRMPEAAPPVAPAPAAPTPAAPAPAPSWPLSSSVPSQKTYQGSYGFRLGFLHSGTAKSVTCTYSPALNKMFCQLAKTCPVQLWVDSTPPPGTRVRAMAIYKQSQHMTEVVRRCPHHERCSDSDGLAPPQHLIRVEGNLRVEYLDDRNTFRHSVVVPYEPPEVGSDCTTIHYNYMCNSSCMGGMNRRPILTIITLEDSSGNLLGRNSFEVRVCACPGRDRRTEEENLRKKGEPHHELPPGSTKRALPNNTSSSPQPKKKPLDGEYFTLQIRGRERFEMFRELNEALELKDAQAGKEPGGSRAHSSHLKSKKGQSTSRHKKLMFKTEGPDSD
Nuclear factor erythroid 2-related factor 2 (Homo sapiens), sequence (Q16236 whole entry, looked up): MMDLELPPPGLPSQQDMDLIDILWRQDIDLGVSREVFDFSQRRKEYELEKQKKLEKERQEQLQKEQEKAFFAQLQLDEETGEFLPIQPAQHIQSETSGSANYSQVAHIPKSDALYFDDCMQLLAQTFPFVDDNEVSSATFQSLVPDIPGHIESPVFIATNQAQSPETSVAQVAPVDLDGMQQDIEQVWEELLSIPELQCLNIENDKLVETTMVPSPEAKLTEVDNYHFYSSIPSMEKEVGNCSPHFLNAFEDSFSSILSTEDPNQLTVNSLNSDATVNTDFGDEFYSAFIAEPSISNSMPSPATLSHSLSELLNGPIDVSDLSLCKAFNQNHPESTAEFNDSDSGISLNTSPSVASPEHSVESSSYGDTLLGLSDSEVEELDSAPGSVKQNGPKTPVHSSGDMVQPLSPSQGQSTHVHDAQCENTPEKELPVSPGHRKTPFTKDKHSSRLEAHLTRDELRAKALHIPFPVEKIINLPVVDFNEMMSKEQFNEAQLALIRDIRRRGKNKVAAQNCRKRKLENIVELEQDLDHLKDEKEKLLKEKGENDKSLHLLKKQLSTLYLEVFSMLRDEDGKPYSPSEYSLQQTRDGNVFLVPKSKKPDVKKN
Signal transducer and activator of transcription 3 (Homo sapiens), sequence (P40763 whole entry, looked up): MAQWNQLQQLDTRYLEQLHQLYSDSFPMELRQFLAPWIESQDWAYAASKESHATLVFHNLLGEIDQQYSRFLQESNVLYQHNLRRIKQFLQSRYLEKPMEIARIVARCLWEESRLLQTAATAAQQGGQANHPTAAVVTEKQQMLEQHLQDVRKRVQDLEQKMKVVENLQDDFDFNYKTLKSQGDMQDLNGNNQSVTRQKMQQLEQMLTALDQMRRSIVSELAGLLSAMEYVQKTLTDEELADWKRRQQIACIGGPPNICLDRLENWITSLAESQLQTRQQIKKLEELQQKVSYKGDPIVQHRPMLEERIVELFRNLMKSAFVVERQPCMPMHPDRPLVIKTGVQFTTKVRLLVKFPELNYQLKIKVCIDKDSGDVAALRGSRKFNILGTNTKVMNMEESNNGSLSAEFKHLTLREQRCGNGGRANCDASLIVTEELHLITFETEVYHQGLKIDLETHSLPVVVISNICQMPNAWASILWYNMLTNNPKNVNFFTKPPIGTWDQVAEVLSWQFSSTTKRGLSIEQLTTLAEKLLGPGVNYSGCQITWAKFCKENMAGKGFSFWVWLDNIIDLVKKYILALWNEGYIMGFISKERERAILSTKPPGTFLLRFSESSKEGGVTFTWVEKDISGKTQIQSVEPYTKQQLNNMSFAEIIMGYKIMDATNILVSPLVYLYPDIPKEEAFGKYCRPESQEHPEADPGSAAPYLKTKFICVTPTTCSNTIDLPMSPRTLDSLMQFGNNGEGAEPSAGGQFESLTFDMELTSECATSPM

C[C@](N)(Cc1ccc(O)c(O)c1)C(=O)O
not listed: [18] | [19]
inactive: all other assays above

C1=CCCC=CCCC=CCC1
not listed: [12]
inactive: all other assays above

COC(=O)c1c(Cl)c(Cl)c(C(=O)OC)c(Cl)c1Cl
inactive: all assays above
